# Screen size: about 400,000 compounds; about 1,900 (0.47%) were called active. About 14% were inconclusive and are not listed. No rule for the calls is given here. Only a selection was taken, and actives are over-represented in it overall.
# Biological target: Ataxin-2 (Homo sapiens) (UniProt Q99700)
# Assay: qHTS for Inhibitors of ATXN expression.
# Format: functional
# Chain of Ataxin-2 (Homo sapiens) (Q99700 whole entry): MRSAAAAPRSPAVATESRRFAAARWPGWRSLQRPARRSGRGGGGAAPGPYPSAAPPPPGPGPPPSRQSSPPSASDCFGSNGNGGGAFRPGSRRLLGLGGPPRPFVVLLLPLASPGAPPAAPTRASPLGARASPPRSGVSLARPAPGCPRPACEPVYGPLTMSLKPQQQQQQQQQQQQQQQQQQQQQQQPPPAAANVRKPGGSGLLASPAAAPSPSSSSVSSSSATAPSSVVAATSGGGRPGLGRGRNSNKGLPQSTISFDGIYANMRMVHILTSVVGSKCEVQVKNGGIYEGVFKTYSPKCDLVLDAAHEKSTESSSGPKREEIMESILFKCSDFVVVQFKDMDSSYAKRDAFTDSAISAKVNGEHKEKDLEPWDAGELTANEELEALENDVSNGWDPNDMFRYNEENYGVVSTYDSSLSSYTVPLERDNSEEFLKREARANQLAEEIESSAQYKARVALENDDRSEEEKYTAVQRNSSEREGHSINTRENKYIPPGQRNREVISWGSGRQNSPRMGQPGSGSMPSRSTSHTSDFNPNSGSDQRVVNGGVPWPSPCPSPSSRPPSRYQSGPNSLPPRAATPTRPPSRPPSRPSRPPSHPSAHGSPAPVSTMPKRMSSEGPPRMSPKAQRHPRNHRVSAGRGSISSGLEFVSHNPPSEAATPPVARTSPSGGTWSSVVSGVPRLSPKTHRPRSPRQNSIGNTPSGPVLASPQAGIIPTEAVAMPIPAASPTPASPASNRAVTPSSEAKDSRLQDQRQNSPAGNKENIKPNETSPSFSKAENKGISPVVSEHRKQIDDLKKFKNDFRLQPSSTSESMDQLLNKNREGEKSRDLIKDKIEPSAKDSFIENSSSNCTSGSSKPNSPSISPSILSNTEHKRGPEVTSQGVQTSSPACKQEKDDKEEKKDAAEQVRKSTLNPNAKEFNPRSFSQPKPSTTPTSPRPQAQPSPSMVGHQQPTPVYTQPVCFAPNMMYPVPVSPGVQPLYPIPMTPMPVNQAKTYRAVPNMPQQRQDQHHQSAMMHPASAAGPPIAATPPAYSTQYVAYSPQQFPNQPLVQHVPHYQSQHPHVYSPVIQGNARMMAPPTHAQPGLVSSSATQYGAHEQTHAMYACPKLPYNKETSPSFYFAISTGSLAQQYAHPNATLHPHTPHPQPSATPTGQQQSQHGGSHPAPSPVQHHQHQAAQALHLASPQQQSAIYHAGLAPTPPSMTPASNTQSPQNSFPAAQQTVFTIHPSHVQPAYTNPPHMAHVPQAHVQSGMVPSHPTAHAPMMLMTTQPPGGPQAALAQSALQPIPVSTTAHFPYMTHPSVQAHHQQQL
row,Compound,Potency
1,COc1cc(/C=C/c2nc3ccccc3c(=O)n2-c2ccccc2O)ccc1O,inactive
2,CCCCn1c(NS(=O)(=O)c2ccccc2)c(C(=O)OCC)c2nc3ccccc3nc21,inactive
3,COc1ccc(-n2c(/C=C/c3ccc(O)c(OC)c3)nc3ccccc3c2=O)cc1,inactive
4,COc1ccc(C[C@@H]2NC[C@H](O)[C@@H]2OC(C)=O)cc1,0.0891 µM (active)
5,COc1ccc(Br)cc1CNCCc1ccc2c(c1)OCO2,inactive
6,COc1ccc(N2C(=O)NC(=O)/C(=C(/C)NCCc3c[nH]c4ccccc34)C2=O)cc1,inactive
7,O=[N+]([O-])c1ccc(Sc2nc3ccccc3o2)c([N+](=O)[O-])c1,25.1 µM (active)
8,CC(C)OCC(O)CN1CC2C[C@@H](C1)Cn1c2cccc1=O (stereo not given in full),inactive
9,CCCCN1C(=O)NC(=O)/C(=C(O)\C=C\c2c[nH]c3ccccc23)C1=O,inactive
10,Cc1c(CC(=O)N2C[C@H]3C[C@@H](C2)c2cccc(=O)n2C3)c(=O)oc2c(C)c(O)ccc12,inactive
11,CCOC(=O)[C@]12Cc3ccccc3[C@H]1N(C(C)C)C(=O)c1cc(OC)ccc12,17.8 µM (active)
12,Nc1c(C(=O)NCc2ccco2)c2nc3ccccc3nc2n1Cc1ccccc1,inactive
13,Clc1ccc2c(c1)C(OC1CN3CCC1CC3)c1ccccc1CS2 (stereo not given),28.2 µM (active)
14,COc1ccccc1N1CCN(C(=O)c2cc3c(-c4ccccc4F)nn(C)c3s2)CC1,35.5 µM (active)
15,Brc1cccc(CNCCc2ccc3c(c2)OCO3)c1,inactive
16,COCCNC(=O)c1c(NC(=O)c2ccco2)n(Cc2ccccc2)c2nc3ccccc3nc12,inactive
17,COCCCn1c(N)c(C(=O)NCCC(C)C)c2nc3ccccc3nc21,inactive
18,CCC(C)NC(=O)c1c(N)n(CC2CCCO2)c2nc3ccccc3nc12 (stereo not given),inactive
19,COP(=O)(OC)c1nc(-c2cccc3ccccc23)oc1N1CCCCC1,inactive
20,O=C1NCN(c2ccccc2)C12CCN(C(c1cccs1)c1nnnn1Cc1ccccc1)CC2 (stereo not given),39.8 µM (active)

row,Compound,Potency
1,Cc1ccc(-c2cc(-c3ccc(C)cc3)[n+](-c3ccccc3)c(-c3ccc(C)cc3)c2)cc1,17.8 µM (active)
2,Cc1cc([N+](=O)[O-])c2ccccc2[n+]1[O-],31.6 µM (active)
3,CCCCn1c(NC(=O)c2ccco2)c(C(=O)OCC)c2nc3ccccc3nc21,inactive
4,CN(C)CC(C(=O)Cc1ccccc1)c1ccccc1 (stereo not given),25.1 µM (active)
5,CCCCN1C(=O)/C(=C/NNC(=O)c2ccncc2)C(=O)NC1=S,inactive
6,CCOC(=O)[C@]12Cc3cc(OC)ccc3[C@H]1N(CCC(=O)OC)C(=O)c1cc(OC)ccc12,28.2 µM (active)
7,CCOC(=O)[C@]12Cc3ccccc3[C@H]1N(C)C(=O)c1cc(OC)ccc12,31.6 µM (active)
8,CCCCNC(=O)c1c(N)n(CCCOC)c2nc3ccccc3nc12,inactive
9,O=[N+]([O-])c1ccc(N2CCOCC2)c2c1no[n+]2[O-],3.98 µM (active)
10,COc1ccc(-c2c/c(=N\CCC(=O)O)c3cc(C)ccc3o2)cc1,inactive
11,CCCCCc1nc2c(c(=O)c3ccccc3n2C)c(=O)n1C1CCCCCC1,31.6 µM (active)
12,C#CCN1C(=O)S/C(=C\c2ccc(N3CCOCC3)cc2C)C1=O,inactive
13,CN(C)c1ccc(/C=C/C=C2/C(=O)NC(=O)N(c3ccccc3)C2=O)cc1,15 µM (active)
14,Fc1ccc(CNCCc2ccc3c(c2)OCO3)cc1,inactive
15,CC[C@@]1(O)C(=O)OCc2c1cc1n(c2=O)Cc2cc3ccccc3nc2-1,0.01 µM (active)
16,Cc1ccccc1CN1Cc2cnnn2-c2ccccc2C1C#N (stereo not given),17.8 µM (active)
17,CCCCCn1c(=O)c(C(=O)NCc2ccccc2Cl)c(O)c2ccccc21,inactive
18,COC(=O)Cn1cc(C=C2C(=O)N(C)C(=O)N(C)C2=O)c2ccccc21,inactive
19,CC(C)(C)C(=O)c1cn(Cc2ccccc2)c2ccccc12,inactive
20,COc1ccc(C2CC(c3cccs3)=NN2c2nc(C)c(C(C)=O)s2)cc1OC (stereo not given),inactive

row,Compound,Potency
1,CCC1(C)OC(c2ccccc2)=C/C(=C/C=C2C(=O)NC(=O)NC2=O)O1 (stereo not given),inactive
2,CN(Cc1ccc(OC(F)F)cc1)Cc1nc(O)c2cc(Br)cc(Br)c2n1,inactive
3,CN(C)c1ccc(C=C2C(=O)NC(=S)NC2=O)cc1,44.7 µM (active)
4,COc1cc2c3c(c1OC)Oc1ccc(cc1)C[C@H]1c4c(cc(OC)c(OC)c4Oc4ccc(cc4)C[C@@H]3N(C)CC2)CCN1C,15.8 µM (active)
5,CCCN=C1C(=O)C2=C(C(O)=C1C)N1CC3NC3[C@@]1(OC)C2COC(N)=O (stereo not given in full),inactive
6,CCn1c(=O)oc2cc(NC(=O)CCl)ccc21,37.7 µM (active)
7,COC(=O)C1=C(c2cccc(OCc3ccccc3)c2)C[C@@H]2CC[C@H]1N2C(=O)NC1CCN(Cc2ccccc2)CC1,22.4 µM (active)
8,CCOc1ccc(N/C=C2/C(=O)NC(=S)N(Cc3ccccc3)C2=O)cc1,inactive
9,O=C(NN1C(=O)C2C3C=CC(C4CC34)C2C1=O)c1cccc(Br)c1 (stereo not given),inactive
10,COc1cccc(-c2nc3cc4c(cc3cc2CN(C(=O)c2cccs2)C2CC2)CCC4)c1OC,35.5 µM (active)
11,C=CCn1c(=O)/c(=C\c2ccccn2)s/c1=C(/C#N)C(=O)NCC1CCCO1 (stereo not given),inactive
12,CC(=O)O[C@H]1CCC2C3CCC4=CC(=O)CCC4=C3C=C[C@@]21C (stereo not given in full),inactive
13,O=c1ccc2cc(O[C@@H]3O[C@@H](CO)[C@H](O)[C@@H](O)[C@@H]3O)c(O)cc2o1,inactive
14,CC1(C)OC(c2ccccc2)=C/C(=C/C=C2C(=O)NC(=O)NC2=O)O1,inactive
15,COc1cccc(C(c2nnnn2Cc2ccccc2)N2CCC3(CC2)C(=O)NCN3c2ccccc2)c1OC (stereo not given),39.8 µM (active)
16,Cc1cc(/C=C2\C(=O)NC(=O)N(Cc3ccccc3Cl)C2=O)c(C)n1-c1ccc(C(=O)O)cc1,inactive
17,COc1ccc(NC(=O)c2cccn(Cc3ccc(Cl)cc3)c2=O)c(OC)c1,inactive
18,CCCCCCCSc1cc(OC)c(CCN(C)C)cc1OC,39.8 µM (active)
19,O=c1cc(C(F)(F)F)c2cc3c4c(c2o1)CCCN4CCC3,inactive
20,Cc1sc2ncnc(N3CCC(C(=O)Nc4ccc(C#N)c(Cl)c4)CC3)c2c1C,39.8 µM (active)

# Source: ChEMBL document CHEMBL1201862, “PubChem BioAssay data set” (2004)
